# Experimental data as given in PubChem BioAssay (NCATS).
# Inconclusive results are not listed. A number with no mark means an inactive call. Activity calls are given as the source filed them. Calls come from the whole dose curve; as a rule, active = well fitted cell-killing curve with a large enough effect; inconclusive = small, poorly fitted or top-dose-only effect; inactive = no such curve, though single readings can be large or run the other way.
# Assay: qHTS of pediatric cancer cell lines to identify multiple opportunities for drug repurposing: Primary screen for NB1643 cells (AID 1347099); note: nearly all actives have a fitted effect of over 50% in size
# Conditions: NB1643 neuroblastoma viability, CellTiter-Glo luminescence, 48 h; series mostly up to 46 µM; activity change, negative = cytotoxic: at the top concentration
# Excerpt: Drug repurposing or repositioning has been offered as a strategy for drug development in oncology programs. This approach has special potential for childhood cancers and other rare or orphan diseases, where the expected return on new drug development has been a disincentive to pharmaceuticals. […] In this project we exploit the poly-pharmacology of drugs to discover new indications via phenotypic screening of a panel of 19 well-characterized cell lines derived from solid tumors seen in children and adolescents. The goal is to identify approved drugs with previously unrecognized anticancer properties that has the potential to reveal new mechanisms and biological processes involved in carcinogenesis or drug resistance. We employed a titration-based paradigm (quantitative high-throughput screening or qHTS), where all compounds were tested at multiple concentrations for their effect on cell viability. Concentration-response curves (CRCs) were derived directly from the primary screen, and both potency and efficacy values were used to identify compounds with robust bioactivity profiles. We screened the NIH Chemical Genomics Center (NCGC) Pharmaceutical Collection (NPC) and Mechanism Interrogation Plate (MIPE) small molecule collections of approved and investigational compounds against these cell lines; and measured metabolically active cells after 48 hours of compound treatment as a proxy for cell viability. […] Assay Submitter: Nathalia J. Martinez, National Center for Advancing Translational Sciences, National Institutes of Health, Rockville, MD, USA; email: natalia.martinez@nih.gov Shen, M et al. Quantitative high-throughput phenotypic screening of pediatric cancer cell lines identifies multiple opportunities for drug repurposing. Oncotarget 2017 Dec 19;9(4):4758-4772. PMID 29435139.
# The cells were obtained from University of North Carolina (UNC), Pediatric Preclinical Testing Program (PPT), and Coriell Institute (CI). qHTS cell viability assay: Cells were assayed in growth media at a density of 500-1,000 cells/well. Five microliters of cells were dispensed into 1,536-well, white, solid-bottom, TC-treated plates (Greiner Bio One) using a multidrop dispenser and incubated at 37 degrees C, 5% CO2, under a humidified atmosphere for 5 hours. Twenty-three nanoliters of compounds and controls (neutral control DMSO or positive control bortezomib at final concentration of 2.3 µM) were subsequently transferred by Kalypsys pintool. For primary screens, the MIPE collection was tested at 11-point dilutions (final concentrations range from 0.78 nM to 46 µM) and the NPC collection at 8-point dilutions (final concentrations range from 0.59 nM to 46 µM). Compounds tested in follow-up screens were assayed at 11-point dilutions. Cells were incubated for 48 hours, followed by addition of 3 µL of CellTiter-Glo (Promega). After a 15 min incubation at room temperature, samples were analyzed for luminescence intensity using a ViewLux High-throughput CCD imager equipped with clear filters.
# Potency is the fitted concentration of half-maximal effect.
Structure (SMILES),Potency,"activity change, negative = cytotoxic"
O=c1cc(N2CCOCC2)oc2c(-c3cccc4c3sc3ccccc34)cccc12,5.26 µM (active),
Cc1cc(OCCCc2c(C(=O)O)n(Cc3cccnc3)c3c(-c4c(COc5ccc(N6CCN([S+](C)(=O)[O-])CC6)cc5)nn(C)c4C)cccc23)cc(C)c1Cl,23.5 µM (active),
CC(=O)Nc1ccc([C@H](C)C(=O)Nc2ncc(C(C)C)s2)cc1,1.18 µM (active),
O=C(O)C(O)Cc1ccc(O)c(O)c1 (stereo not given),,-21.2%
CO[C@H]1C(=O)[C@]2(C)[C@@H](OC)C[C@H]3OC[C@@]3(OC(C)=O)[C@H]2[C@H](OC(=O)c2ccccc2)[C@]2(O)C[C@H](OC(=O)[C@H](O)[C@@H](NC(=O)OC(C)(C)C)c3ccccc3)C(C)=C1C2(C)C,,-35%
NC1=N[C@@]2(c3cc(NC(=O)c4ccc(F)cn4)ccc3F)COC[C@@H]2CS1,,-27.2%
CC1(C)CCC[C@@]2(C)[C@@H]1CC[C@@]1(C)OC(=O)C[C@H]21,,2.52%
Clc1ccc(C(c2ccc(Cl)cc2)n2cc[n+](CC(OCc3ccc(Cl)cc3Cl)c3ccc(Cl)cc3Cl)c2)cc1 (stereo not given),23.5 µM (active),
O=C(O)c1ccccc1C(=O)Nc1ccc(-c2ccccc2)cc1,,0.931%
C[C@H](NC(=O)c1sccc1OCc1ccc(Cl)cc1)c1ccccc1,23.5 µM (active),
NC(=O)c1cccc(-c2cc(Nc3ccc(OC(F)(F)F)cc3)ncn2)c1,,-5.72%
CN1C[C@H]2c3ccccc3Oc3ccc(Cl)cc3[C@@H]2C1,inactive,
Oc1ccc(C2=Cc3ccc(O)cc3OC2)cc1,9.35 µM (active),
CO[C@H]1C=CC=C(C)C(=O)NC2=CC(=O)C(NCCN(C)C)=C(C[C@@H](C)C[C@H](OC)[C@@H](O)[C@@H](C)C=C(C)[C@@H]1OC(N)=O)C2=O,0.166 µM (active),
CN(C)C1CCN(C(=O)c2ccc(NC(=O)Nc3nc(N4CCOCC4)nc(N4CCOCC4)n3)cc2)CC1,0.372 µM (active),
CC(C)(C)c1ccc(C(O)CCCN2CCC(C(O)(c3ccccc3)c3ccccc3)CC2)cc1 (stereo not given),,0%
CCOC(CN1C(=O)[C@](CC(=O)Nc2ccc(C)cc2)(NC(=O)Nc2ccc(C)cc2)c2ccccc21)OCC,16.6 µM (active),
NC(=O)[C@@H](CCC(F)(F)F)N(Cc1ccc(-c2ncon2)cc1F)S(=O)(=O)c1ccc(Cl)cc1,23.5 µM (active),
CC(=O)c1ccc(S(=O)(=O)NC(=O)NC2CCCCC2)cc1,,5.28%
COC(=O)[C@@H]1[C@H]2C[C@H]3c4[nH]c5ccccc5c4CCN3C[C@@H]2CC[C@@H]1O,,-6.19%

Structure (SMILES),Potency,"activity change, negative = cytotoxic"
COc1ccc2c(Oc3ccc(NC(=O)c4c(C)n(CC(C)(C)O)n(-c5ccccc5)c4=O)nc3)ccnc2c1,,-21.6%
COc1ccccc1N1CCN(CCCNc2cc(=O)n(C)c(=O)n2C)CC1,,24.2%
COC1CCC(N(C(=O)C2CCC(C)CC2)c2cc(C3=CCCCC3)sc2C(=O)O)CC1 (stereo not given),23.5 µM (active),
O=c1cc(-c2ccccc2)oc2cc(O)cc(O)c12,,1.51%
CCOc1ccc(Nc2nc(-c3c(C)nc4ccccn34)cs2)cc1,,-28.5%
CCCCCN(C)CCC(O)(P(=O)(O)O)P(=O)(O)O,,7.48%
CC(C)(C)OC(=O)N[C@H]1CCCCCC=C[C@@H]2C[C@@]2(C(=O)NS(=O)(=O)C2CC2)NC(=O)[C@@H]2C[C@@H](OC(=O)N3Cc4cccc(F)c4C3)CN2C1=O,,-4.41%
O=c1c(O)c(-c2ccc(O)cc2)oc2cc(O)cc(O)c12,11.8 µM (active),
CC[C@]1(O)C[C@@H]2CN(CCc3c([nH]c4ccccc34)[C@@](C(=O)OC)(c3cc4c(cc3OC)N(C)[C@H]3[C@@](O)(C(=O)OC)[C@H](OC(C)=O)[C@]5(CC)C=CCN6CC[C@]43[C@@H]65)C2)C1,1.33 µM (active),
O=C(O)C=Cc1ccc(O)c(O)c1,20.9 µM (active),
COc1ccc(-n2c(C)c([N+](=O)[O-])c3ccc(O)cc32)cc1,5.9 µM (active),
C[N+](C)(C)CCCCCC[N+](C)(C)C,,9.9%
CC(=O)CCCCn1c(=O)c2c(ncn2C)n(C)c1=O,,25.8%
COc1ccc(-c2coc3cc(O)ccc3c2=O)cc1,,5.5%
NC(=O)c1ccc2nc(-c3ccc(Oc4ccc(Cl)cc4)cc3)[nH]c2c1,,-12.7%
CCn1cc(C(=O)O)c(=O)c2ccc(C)nc21,inactive,
C[C@@H](O)[C@H]1C(=O)N2C(C(=O)O)=C(S[C@@H]3CN[C@H](C(=O)N(C)C)C3)[C@H](C)[C@H]12,inactive,
C[C@]12CC[C@@H]3c4ccc(O)cc4C[C@@H](CCCCCCCCCS(=O)CCCC(F)(F)C(F)(F)F)[C@H]3[C@H]1CC[C@H]2O (stereo not given in full),,-4.93%
O=C1NC(=O)C(=Cc2ccc(-c3ccc(F)cc3)o2)S1,18.7 µM (active),
Cc1ccccc1C(C(=O)NC1CCCCC1)N(C(=O)Cn1ccnc1C)c1cccc(F)c1 (stereo not given),,-5.12%
